Only some compounds are listed: those with a hit (about 28% of all), similar ones and a draw of the others.
Mac1 fbg inh: CD11b/CD18-fibrinogen binding inhibition; P05107+P11215; K562 CD11b/CD18 adhesion to fibrinogen, ATPlite luminescence; Mn2+ added to activate the integrin; inhibition, % at 10 µM; actives 0.54% (n = 93,000); AID 1497;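 active means primary inhibition of 50% or more at 10 µM, then 40% or more on retest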
CYP2C19 act: increases human CYP2C19 enzyme activity; P33261; recombinant CYP2C19, luciferin-H EGE luminescence; stronger effect = higher value; 0 = fully inhibited enzyme, 1 = untreated enzyme; AID 1025; activation factor at 5 µM; 96,000 tested, under 10 active;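 active means activation factor of at least 2 at 5 µM in the primary screen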;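 further: 0 = wells with 2.5 mM tranylcypromine and 1 = vehicle-only wells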
CYP2C9 inh: blocks human cytochrome P450 2C9. AID 777. CYP2C9 Supersomes, luciferin-H conversion, luminescence. actives 20% (n = 96,000). inhibition, % at 5 µM;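 active means blocking of liver enzyme CYP2C9 beyond about 50% at 5 µM, limit read from the data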
Target sequence (P11712 whole entry, looked up): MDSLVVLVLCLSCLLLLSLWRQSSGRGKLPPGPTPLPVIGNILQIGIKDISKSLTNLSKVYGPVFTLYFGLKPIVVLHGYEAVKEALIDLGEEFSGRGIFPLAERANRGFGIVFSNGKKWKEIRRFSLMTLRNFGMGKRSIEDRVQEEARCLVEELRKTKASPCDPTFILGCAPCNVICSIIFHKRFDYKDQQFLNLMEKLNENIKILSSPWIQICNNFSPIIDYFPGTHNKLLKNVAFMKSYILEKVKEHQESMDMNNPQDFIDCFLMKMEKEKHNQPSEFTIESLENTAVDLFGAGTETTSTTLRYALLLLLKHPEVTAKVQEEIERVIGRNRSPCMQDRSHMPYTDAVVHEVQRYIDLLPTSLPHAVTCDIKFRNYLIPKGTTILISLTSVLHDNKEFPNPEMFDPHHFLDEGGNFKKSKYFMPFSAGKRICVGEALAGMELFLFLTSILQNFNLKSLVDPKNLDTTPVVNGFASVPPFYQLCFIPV
CYP2C9 act: increases human cytochrome P450 2C9 activity | P11712 | recombinant CYP2C9, luciferin-H conversion, luminescence; stronger effect = higher value; factor 1 = untreated enzyme, 0 = blocked | activation factor at 5 µM | actives 1.4% (n = 96,000) | AID 1024;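 active means activation factor of 2 or more for CYP2C9 at a 5 µM dose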;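 further: 0 = sulfaphenazole-blocked wells and 1 = vehicle-only wells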
CD11b adhes enh: increases human CD11b/CD18 adhesion to fibrinogen; actives 0.07% (n = 93,000); AID 1499; P05107+P11215; activation, % at 10 µM; K562 CD11b/CD18 adhesion to fibrinogen, ATPlite luminescence;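 active means 10 µM primary screen giving 50% or more activity, confirmed by 40% or more on retest at that dose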
CYP2C19 inh: inhibitors of human CYP2C19. P33261. CYP2C19 Supersomes, luciferin-H EGE luminescence, 30 min. inhibition, % at 5 µM. actives 21% (n = 96,000). AID 778;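 active means CYP2C19 inhibition above a set limit at 5 µM in the primary screen, cut at about 50% in these data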;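 further: plate controls were negative control wells for no effect and 2.5 mM tranylcypromine positive control for full effect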
* = called active by the depositor; · = not tested or not shown.

SMILES	Mac1 fbg inh	CYP2C19 act	CYP2C9 inh	CYP2C9 act	CD11b adhes enh	CYP2C19 inh
COc1ccc(NS(=O)(=O)c2ccc3c(c2)Cc2ccccc2-3)cn1	60	0.6	88*	0.1	-4	43
N#Cc1nc(COc2ccc(Cl)cc2)oc1N1CCN(Cc2ccccc2)CC1	5	0.6	53*	0.5	-5	40
O=C1CC(C(=O)N2CCOCC2)C2(CCCC2)O1 (stereo not given)	-37	0.9	4	1	-5	11
CC(=NCCN1CCNCC1)C1=C(O)CC(C)(C)CC1=O	-7	1	13	0.9	-1	2
CC1Cc2nc(SCC(=O)Nc3nc4ccccc4s3)n(C)c(=O)c2S1 (stereo not given)	36	0	98*	0	-5	97*
CCCOc1cccc(C2/C(=C(/O)c3ccncc3)C(=O)C(=O)N2CCCN(C)C)c1 (stereo not given)	-1	0.9	-6	1.1	2	7
C=CCn1c(CCNC(=O)c2ccccc2F)nnc1SCC(=O)Nc1nc2ccccc2s1	-10	0.7	59*	0.4	-4	29
C=CCNCC#CCOc1ccc(OC)cc1	-34	0.2	13	0.9	-4	76*
C/C(=N\N=C\c1ccccc1)c1nnn(-c2nonc2N)c1C	-1	0.7	39	0.6	8	25
O=c1[nH]c2ccsc2c(=O)n1-c1ccc(F)cc1	5	0.9	7	0.9	-2	11
CCC(C)(C)n1nnnc1CN(Cc1ccc(Cl)cc1)Cc1ccco1	-21	0	96*	0	6	97*
CCOC(=O)C1CCN(C(=O)Nc2ccc(OC)c(OC)c2)CC1	-35	0.9	-12	1.1	-3	5
O=C(/C=C/c1ccccc1)c1ccccn1	·	0.5	27	0.7	·	51*
O=C1CC(N2CCN(c3nc4ccccc4s3)CC2)C(=O)N1Cc1cccs1 (stereo not given)	19	0.5	69*	0.3	-3	48
O=C1[C@H]2[C@@H](C(=O)N1c1cc(Cl)cc(Cl)c1)[C@]1(C(=O)Nc3ccccc31)N1CCC[C@@H]21	-6	0.5	90*	0.1	-2	52*
Cc1onc(-c2c(F)cccc2Cl)c1C(=O)NCc1ccccn1	-1	0.4	32	0.7	5	56*
O=C(OC(C(=O)NCc1cccs1)c1ccc(F)cc1)c1ccco1 (stereo not given)	-2	0.7	41	0.6	-1	30
CCN(CCNC(=O)C1CCN(S(=O)(=O)c2cccc3nsnc23)CC1)c1ccccc1	·	0.9	-3	1	·	13
NS(=O)(=O)c1ccc(NC(=O)c2ccccc2Cl)cc1	-6	1.3	15	0.8	-4	-31
CCSc1ncc(C#N)c(=O)[nH]1	-12	1	-12	1.1	7	2
C/C(N)=C(/C#N)C(=O)COC(=O)CCC1CCCC1	-17	0.5	16	0.8	0	49
Cc1cc(OCCCCN2C(=O)NC(C)(C)C2=O)cc(C)c1Cl	-11	0.2	-4	1	0	76*
COc1ccc(N=C2SC(CC(=O)Nc3ccc(OC)cc3OC)C(=O)N2C)cc1 (stereo not given)	-3	0.5	52*	0.5	-1	49
O=C(NCC1COc2ccccc2O1)c1ccc(Cl)cc1 (stereo not given)	0	0.3	1	1	-2	74*
CCOC(=O)CNc1c(-c2ccc(Cl)cc2)nc2cnccn12	8	0.1	74*	0.3	-4	89*
SMILES	Mac1 fbg inh	CYP2C19 act	CYP2C9 inh	CYP2C9 act	CD11b adhes enh	CYP2C19 inh
COC(=O)c1cn(CC(=O)NC2CCCCC2)c2ccccc12	13	0.9	8	0.9	-2	9
COC(=O)c1ccccc1NC(NC(=O)c1ccco1)C(=O)c1ccc(C)cc1 (stereo not given)	-2	0.8	58*	0.4	0	18
COc1ccccc1N(CC(=O)NCc1ccccc1)S(C)(=O)=O	-27	0.8	15	0.9	4	18
CCC(C)NC(=O)C(Cc1ccccc1)n1cccc1 (stereo not given)	-28	0.4	60*	0.4	0	62*
Cc1ccc(C(=O)CC2(O)C(=O)N(Cc3ccccc3)c3ccccc32)o1 (stereo not given)	4	0.7	-17	1.2	3	31
O=C(Nc1ccc(S(=O)(=O)NCCc2ccccc2)cc1)c1ccco1	14	0.4	95*	0.1	-1	59*
CCOC(=O)Nc1cccc(Nc2ccccc2)c1	-18	0.2	75*	0.2	2	79*
CCN(CC)S(=O)(=O)c1cccc2nsnc12	12	1	-21	1.2	0	1
Cc1nnc(C)n1N1C(=O)c2cccc3cccc(c23)C1=O	0	0.4	81*	0.2	-3	62*
CCOC(=O)c1sc(NN=C(C(=O)OC)C(=O)OC)c(C(=O)OCC)c1C	35	·	·	·	9	·
O=C(Nc1ccc(NC(=O)c2ccco2)cc1)c1cnccn1	9	0.7	-10	1.1	-6	27
COc1cc(C(=O)OCCNC(=O)c2ccncc2)cc(OC)c1OC	18	·	·	·	-2	·
CCOC(=O)c1sc(-c2ccc(F)cc2)cc1N	8	0.1	83*	0.2	-3	90*
CCN(c1ccccc1)S(=O)(=O)c1ccc(OC)c(OC)c1	2	0.4	-11	1.1	2	56*
COc1cccc(C(=O)CSc2nc3ccccc3n2CC(=O)N2CCOCC2)c1	0	0.8	68*	0.3	-2	17
Cc1onc(-c2c(Cl)cccc2Cl)c1C(=O)N1CCc2ccccc2C1	·	0.2	73*	0.3	·	77*
Cc1nn(-c2ccccc2)c(C)c1C(=O)Nc1nnc(-c2ccco2)o1	-44	1	-23	1.2	-1	-2
CC1(CCc2ccc(O)cc2)NC(=O)NC1=O (stereo not given)	-29	1	0	1	-5	2
Cc1cc(C(=O)N2CCN(c3ncccn3)CC2)c2cc(F)ccc2n1	5	0.7	31	0.7	-1	32
O=S(=O)(NC1CC1)c1ccc(S(=O)(=O)N2CCCc3ccccc32)cc1	25	0.1	78*	0.2	1	90*
CCOC(=O)CN(C(=O)CSc1nnc(CNc2ccc(F)cc2)n1CC)c1ccc(F)cc1	8	0.8	-15	1.1	-6	15
CCOC(=O)c1cnc(SCC(=O)c2ccc3c(c2)OCCO3)nc1N	1	0.8	52*	0.5	0	17
CCC(=O)c1ccc(OCC(O)Cn2c(C)nc3ccccc32)cc1 (stereo not given)	57	0.3	50*	0.5	-6	72*
